Calls of active or inactive are those of the source. The call rests on the fitted dose curve; in most records, active means well fitted activation curve with a large enough effect; inactive means flat fitted curve, though single readings scatter.

The assay in a line: Confirmation Concentration-Response Assay for Epigenetic Modulators. To be noted: murine C127i cells, silenced GFP reporter derepression, imaging. From the text: NIH Molecular Libraries Screening Centers Network [MLSCN] NIH Chemical Genomics Center [NCGC] MLSCN Grant: 1 X01 MH079860-01 Assay Provider: Elisabeth D. Martinez, University of Texas SW Medical Center NCGC Assay Overview: The Locus Derepression assay detects the derepression of a GFP reporter that is stably integrated in a region of the genome of murine c127i mammary cells that is presumably silenced. GFP transcription in this construct is controlled by a CMV promoter, which normally is strong and constitutively active. However, this line was selected for lack of constitutive expression of the GFP protein. GFP production can be induced by incubating the cells with histone deacetylase or DNA methyltransferase inhibitors. Compounds that cause derepression of the locus to express GFP are identified by enumerating GFP positive cells using a laser-scanning microplate cytometer.
NCGC Assay Protocol Summary: Two hundred and fifty cells in 5 uL per well were dispensed into black, clear-bottom 1536-well plates. Twenty-three nL compound was transferred to the assay plate and cells were incubated 30 hours at 37 C. […]

Turning to `CN1CSC(=S)N(C)C1`, the Potency was 7.95 µM (active).

Values taken from PubChem BioAssay AID890 (National Center for Advancing Translational Sciences (NCATS), 2007).
